Laboratory results published in the supplement of paper PMC11732987, “Enantioselective OTUD7B fragment discovery through chemoproteomics screening and high-throughput optimisation” (Communications Chemistry, 2025).

Columns and labels:
Assay in all cases: log2 ratio of Biotin-Ahx-Ub-VS probe labelling (fragment/DMSO); higher = less target engagement (more negative = stronger competition), active = hit call of the paper (q ≤ 0.05, log2 ratio ≤ -1)
Conditions in all cases: compound concentration: 200 uM; treatment time: 3 h
USP34 = USP34 (UniProt Q70CQ2)
USP34, sequence (Q70CQ2 whole entry, the tested form may be a part): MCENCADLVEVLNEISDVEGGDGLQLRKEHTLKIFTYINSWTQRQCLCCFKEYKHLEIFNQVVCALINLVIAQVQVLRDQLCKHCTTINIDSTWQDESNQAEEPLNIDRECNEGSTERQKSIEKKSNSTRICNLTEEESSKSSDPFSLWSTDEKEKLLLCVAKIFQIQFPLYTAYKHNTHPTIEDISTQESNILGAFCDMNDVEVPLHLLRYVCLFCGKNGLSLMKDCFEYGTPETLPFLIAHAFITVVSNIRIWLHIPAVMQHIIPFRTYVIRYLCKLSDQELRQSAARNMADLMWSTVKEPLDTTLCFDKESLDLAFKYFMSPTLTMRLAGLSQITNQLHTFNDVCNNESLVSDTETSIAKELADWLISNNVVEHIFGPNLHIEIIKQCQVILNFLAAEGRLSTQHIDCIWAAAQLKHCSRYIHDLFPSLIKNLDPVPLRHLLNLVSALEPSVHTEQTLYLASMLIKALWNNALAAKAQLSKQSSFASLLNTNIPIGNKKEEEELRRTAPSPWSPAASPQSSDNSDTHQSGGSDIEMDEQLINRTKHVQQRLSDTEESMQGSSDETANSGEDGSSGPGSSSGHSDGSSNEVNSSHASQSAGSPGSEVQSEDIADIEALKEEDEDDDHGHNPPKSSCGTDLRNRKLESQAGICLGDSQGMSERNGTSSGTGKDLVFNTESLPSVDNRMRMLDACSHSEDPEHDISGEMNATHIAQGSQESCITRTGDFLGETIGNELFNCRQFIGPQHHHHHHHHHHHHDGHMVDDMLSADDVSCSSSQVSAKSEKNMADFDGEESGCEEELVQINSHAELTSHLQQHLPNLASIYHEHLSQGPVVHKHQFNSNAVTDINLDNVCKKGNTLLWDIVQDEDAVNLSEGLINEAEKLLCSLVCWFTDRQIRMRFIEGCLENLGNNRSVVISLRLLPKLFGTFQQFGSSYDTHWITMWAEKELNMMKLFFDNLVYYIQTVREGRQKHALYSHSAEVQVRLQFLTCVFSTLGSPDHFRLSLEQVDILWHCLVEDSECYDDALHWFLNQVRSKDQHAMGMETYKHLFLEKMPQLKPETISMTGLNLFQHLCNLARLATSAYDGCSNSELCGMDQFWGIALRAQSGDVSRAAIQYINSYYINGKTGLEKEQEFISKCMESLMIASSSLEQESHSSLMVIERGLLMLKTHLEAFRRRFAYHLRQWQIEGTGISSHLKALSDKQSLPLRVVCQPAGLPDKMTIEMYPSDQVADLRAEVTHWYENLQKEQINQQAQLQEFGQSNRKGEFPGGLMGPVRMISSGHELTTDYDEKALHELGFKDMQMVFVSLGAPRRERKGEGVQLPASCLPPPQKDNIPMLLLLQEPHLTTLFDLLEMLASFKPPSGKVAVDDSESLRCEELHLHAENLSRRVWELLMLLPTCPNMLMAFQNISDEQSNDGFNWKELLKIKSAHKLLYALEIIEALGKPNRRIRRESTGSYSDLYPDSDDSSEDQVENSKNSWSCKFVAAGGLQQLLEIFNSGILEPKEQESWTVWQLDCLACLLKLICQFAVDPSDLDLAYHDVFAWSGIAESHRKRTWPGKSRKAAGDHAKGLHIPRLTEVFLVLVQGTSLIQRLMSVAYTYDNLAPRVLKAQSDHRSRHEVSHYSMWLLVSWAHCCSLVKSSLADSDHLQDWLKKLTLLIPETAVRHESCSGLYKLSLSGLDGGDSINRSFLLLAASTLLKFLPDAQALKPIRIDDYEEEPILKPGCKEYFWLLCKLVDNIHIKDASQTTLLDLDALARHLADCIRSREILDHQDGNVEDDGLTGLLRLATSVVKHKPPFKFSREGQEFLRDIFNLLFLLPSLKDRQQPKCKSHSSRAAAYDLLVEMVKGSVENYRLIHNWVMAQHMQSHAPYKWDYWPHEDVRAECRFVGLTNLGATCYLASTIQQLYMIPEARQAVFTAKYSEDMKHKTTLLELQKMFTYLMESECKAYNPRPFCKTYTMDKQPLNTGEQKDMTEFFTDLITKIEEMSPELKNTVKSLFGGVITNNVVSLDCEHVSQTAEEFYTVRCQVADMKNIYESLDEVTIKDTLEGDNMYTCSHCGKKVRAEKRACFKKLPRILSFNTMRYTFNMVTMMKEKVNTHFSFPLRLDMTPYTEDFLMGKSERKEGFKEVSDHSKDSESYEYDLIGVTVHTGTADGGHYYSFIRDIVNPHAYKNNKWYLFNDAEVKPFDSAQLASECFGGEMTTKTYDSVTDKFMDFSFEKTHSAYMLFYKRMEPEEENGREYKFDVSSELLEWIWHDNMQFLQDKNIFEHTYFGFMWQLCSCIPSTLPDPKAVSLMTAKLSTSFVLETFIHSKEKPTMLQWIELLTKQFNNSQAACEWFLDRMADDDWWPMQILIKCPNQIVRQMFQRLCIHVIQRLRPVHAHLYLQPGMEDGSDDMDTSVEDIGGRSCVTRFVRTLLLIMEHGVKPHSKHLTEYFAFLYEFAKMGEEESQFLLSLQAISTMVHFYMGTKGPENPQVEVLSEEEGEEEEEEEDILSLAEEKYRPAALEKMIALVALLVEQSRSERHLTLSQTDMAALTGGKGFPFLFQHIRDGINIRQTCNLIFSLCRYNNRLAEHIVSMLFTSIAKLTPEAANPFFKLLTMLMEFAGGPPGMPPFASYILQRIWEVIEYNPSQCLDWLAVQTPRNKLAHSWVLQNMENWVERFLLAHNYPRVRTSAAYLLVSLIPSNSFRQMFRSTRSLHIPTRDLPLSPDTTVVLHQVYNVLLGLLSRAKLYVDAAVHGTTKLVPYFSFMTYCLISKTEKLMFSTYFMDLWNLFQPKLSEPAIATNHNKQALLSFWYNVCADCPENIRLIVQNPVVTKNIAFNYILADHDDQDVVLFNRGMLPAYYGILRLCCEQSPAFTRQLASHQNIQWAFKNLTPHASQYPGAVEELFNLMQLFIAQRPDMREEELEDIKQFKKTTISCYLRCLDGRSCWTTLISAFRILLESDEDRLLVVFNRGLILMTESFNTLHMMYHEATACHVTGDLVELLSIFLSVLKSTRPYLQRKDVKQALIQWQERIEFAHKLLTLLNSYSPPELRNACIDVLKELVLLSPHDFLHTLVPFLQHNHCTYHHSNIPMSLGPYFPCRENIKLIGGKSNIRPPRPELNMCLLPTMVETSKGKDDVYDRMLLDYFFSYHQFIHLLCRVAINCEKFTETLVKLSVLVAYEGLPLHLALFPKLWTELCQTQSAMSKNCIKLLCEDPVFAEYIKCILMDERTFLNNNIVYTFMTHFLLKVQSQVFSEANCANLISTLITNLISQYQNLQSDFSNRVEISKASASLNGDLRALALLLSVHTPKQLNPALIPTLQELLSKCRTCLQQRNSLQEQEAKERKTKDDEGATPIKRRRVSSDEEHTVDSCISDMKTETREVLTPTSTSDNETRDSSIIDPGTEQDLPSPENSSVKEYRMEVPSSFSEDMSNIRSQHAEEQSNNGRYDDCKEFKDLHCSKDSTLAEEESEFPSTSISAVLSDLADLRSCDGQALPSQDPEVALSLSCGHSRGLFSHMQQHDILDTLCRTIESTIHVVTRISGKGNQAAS
How it was run: (§1)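 Labelled DUBs from HEK293T lysate were NeutrAvidin-enriched, digested with LysC and trypsin, and run by diaPASEF LC-MS/MS. Before that, each 495 µg sample in Tris/CHAPS/IGEPAL buffer with protease inhibitors was treated in triplicate with fragment at 200 µM or vehicle for 3 h, then with Biotin-Ahx-Ub-VS at 0.5 µM final for 1 h. Values are average log2 ratios of fragment over vehicle by unpaired t-test, based on global-median-normalised Spectronaut label-free quantities from proteins with ≥2 unique peptides.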

USP36 = target: T1, USP36 (UniProt Q9P275)
T1 sequence (whole entry): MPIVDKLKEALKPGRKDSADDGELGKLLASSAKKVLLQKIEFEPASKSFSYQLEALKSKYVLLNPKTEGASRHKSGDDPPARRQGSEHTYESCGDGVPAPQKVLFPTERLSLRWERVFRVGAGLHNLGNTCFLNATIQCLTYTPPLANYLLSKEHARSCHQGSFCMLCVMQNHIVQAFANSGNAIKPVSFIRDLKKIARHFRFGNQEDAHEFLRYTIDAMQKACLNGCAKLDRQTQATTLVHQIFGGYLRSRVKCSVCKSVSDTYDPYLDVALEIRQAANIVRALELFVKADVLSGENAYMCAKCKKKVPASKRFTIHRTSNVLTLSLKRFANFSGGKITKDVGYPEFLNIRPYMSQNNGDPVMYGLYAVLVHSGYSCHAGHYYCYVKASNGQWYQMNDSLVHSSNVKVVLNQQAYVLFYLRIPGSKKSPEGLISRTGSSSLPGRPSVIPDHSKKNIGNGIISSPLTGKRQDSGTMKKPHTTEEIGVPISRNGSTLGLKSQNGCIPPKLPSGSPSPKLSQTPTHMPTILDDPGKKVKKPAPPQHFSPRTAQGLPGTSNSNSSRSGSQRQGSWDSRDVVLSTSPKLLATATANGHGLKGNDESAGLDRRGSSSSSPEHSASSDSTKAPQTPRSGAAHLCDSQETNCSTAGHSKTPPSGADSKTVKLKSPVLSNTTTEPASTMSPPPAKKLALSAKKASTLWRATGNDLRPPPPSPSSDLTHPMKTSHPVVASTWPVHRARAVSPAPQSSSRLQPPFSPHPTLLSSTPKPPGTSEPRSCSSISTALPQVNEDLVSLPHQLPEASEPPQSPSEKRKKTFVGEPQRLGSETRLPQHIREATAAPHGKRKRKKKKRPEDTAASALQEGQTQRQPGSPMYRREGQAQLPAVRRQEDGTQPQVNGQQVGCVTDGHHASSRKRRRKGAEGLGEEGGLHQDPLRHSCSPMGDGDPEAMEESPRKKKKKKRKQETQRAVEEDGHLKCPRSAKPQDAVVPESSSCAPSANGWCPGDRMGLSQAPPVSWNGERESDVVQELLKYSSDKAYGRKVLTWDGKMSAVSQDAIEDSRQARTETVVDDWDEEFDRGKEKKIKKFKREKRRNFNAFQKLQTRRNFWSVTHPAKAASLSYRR
How it was run: as §1

USP38 = target: T2, USP38 (UniProt Q8NB14)
T2 sequence (whole entry): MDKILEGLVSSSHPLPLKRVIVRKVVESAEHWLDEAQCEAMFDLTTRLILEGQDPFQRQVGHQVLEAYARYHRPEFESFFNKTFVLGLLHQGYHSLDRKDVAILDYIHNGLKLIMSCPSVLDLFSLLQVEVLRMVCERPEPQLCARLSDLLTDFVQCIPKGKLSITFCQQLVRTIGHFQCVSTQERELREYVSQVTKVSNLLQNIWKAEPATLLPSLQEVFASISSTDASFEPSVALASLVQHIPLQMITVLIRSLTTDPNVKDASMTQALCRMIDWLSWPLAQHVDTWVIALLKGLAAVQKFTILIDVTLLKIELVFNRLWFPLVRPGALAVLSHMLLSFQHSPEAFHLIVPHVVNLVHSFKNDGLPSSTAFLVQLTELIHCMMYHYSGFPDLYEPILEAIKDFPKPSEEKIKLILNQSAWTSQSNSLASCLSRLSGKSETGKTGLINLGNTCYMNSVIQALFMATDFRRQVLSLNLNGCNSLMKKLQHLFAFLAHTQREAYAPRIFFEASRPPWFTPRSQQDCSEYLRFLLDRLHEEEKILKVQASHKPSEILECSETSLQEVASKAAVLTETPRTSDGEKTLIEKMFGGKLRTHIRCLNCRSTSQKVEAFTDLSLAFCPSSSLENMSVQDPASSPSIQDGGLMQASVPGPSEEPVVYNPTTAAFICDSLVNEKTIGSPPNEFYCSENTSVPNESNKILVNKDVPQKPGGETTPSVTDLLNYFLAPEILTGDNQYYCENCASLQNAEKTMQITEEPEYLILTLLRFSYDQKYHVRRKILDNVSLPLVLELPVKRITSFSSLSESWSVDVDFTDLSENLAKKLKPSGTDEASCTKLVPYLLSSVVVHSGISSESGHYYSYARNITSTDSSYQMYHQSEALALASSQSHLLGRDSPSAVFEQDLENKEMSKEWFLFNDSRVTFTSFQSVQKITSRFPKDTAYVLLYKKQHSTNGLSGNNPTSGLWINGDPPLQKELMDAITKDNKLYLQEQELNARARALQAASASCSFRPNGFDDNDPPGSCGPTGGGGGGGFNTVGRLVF
How it was run: as §1

USP39 = target: T3, USP39 (UniProt Q53GS9)
T3 sequence (whole entry): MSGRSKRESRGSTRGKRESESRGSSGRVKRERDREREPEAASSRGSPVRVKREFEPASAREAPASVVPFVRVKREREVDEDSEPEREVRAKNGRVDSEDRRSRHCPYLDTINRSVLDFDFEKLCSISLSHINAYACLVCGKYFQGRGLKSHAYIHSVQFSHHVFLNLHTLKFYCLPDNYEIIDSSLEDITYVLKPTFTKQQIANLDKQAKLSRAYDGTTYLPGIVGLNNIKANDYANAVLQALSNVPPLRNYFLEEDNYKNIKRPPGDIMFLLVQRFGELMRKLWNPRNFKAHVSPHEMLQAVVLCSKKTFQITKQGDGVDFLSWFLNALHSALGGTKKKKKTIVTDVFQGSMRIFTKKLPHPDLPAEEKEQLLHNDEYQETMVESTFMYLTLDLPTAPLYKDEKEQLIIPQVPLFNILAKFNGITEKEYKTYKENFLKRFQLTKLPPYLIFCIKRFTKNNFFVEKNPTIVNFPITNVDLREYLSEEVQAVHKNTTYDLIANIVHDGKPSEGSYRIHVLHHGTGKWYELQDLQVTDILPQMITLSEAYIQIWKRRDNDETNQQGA
How it was run: as §1

USP4 = target: T4, USP4 (UniProt Q13107)
T4 sequence (whole entry): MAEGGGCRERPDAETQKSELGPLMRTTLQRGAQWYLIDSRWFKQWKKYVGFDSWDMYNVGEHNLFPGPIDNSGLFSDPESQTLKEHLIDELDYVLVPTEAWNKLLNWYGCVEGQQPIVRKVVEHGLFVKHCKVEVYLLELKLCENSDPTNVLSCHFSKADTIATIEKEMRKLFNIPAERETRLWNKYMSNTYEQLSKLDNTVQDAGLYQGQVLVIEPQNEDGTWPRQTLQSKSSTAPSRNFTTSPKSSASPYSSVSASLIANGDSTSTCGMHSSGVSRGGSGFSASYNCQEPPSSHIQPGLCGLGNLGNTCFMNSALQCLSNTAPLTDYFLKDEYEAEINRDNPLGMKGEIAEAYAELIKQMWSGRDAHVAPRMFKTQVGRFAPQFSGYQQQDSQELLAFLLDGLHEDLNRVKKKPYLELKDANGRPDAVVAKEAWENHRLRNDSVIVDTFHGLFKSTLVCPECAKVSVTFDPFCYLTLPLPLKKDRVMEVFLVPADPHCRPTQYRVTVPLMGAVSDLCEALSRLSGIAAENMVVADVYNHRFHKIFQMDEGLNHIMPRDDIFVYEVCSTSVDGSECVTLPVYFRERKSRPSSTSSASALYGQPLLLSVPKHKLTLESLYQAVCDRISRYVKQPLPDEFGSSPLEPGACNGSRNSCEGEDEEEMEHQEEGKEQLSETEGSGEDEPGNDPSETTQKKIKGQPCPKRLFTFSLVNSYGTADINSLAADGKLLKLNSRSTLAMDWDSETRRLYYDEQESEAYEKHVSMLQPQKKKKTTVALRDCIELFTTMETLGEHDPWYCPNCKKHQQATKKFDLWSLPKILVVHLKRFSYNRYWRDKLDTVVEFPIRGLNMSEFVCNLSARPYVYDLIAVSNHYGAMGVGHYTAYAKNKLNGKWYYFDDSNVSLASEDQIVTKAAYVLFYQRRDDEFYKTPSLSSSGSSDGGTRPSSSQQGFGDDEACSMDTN
How it was run: as §1

Measured: log2 ratio of Biotin-Ahx-Ub-VS probe labelling

COc1ccccc1C(C)NC(=O)CCl (stereo not given)
inactive: USP34 -0.129 | USP36 -0.00263 | USP38 -0.182 | USP39 -0.155 | USP4 -0.226
